Source: PubChem BioAssay (NCATS)
Records with an inconclusive call do not appear. A number with no mark means an inactive call. Activity calls are given as the source filed them. Calls follow the shape of the dose curve; as a rule, active = well fitted inhibition curve with a large enough effect; inconclusive = small, poorly fitted or top-dose-only effect; inactive = no such curve, though single readings can be large or run the other way.

What follows are compounds tested against Retinaldehyde dehydrogenase 3 (Homo sapiens) (UniProt P47895) (assay: qHTS for Inhibitors of the Aldehyde Dehydrogenase Family (ALDH1A3) Confirmatory screens (AID 2061311; also: nearly all actives have a fitted effect of over 60% in size)). Details: ALDH inhibition qHTS; series mostly up to 46 µM; activity change, negative = inhibition: at the top concentration.
% is scaled to controls: 0 for no effect and ±100 for the full control effect; potency is read from the fitted curve at half-maximal effect.

| SMILES | Potency | outcome | activity change, negative = inhibition |
| --- | --- | --- | --- |
| COc1cccc(CNc2ccc(S(=O)(=O)Nc3ccc(N4CCNCC4)nc3)cc2)c1O | 15.9 µM (active) | – | – |
| CC(=O)Nc1ccc(CN2CCCC(N3CCN(c4ccccc4)CC3)C2)cc1 (stereo not given) | – | inactive | – |
| O=C(Nc1ccc(Oc2ccccc2)cc1)c1ccc(F)c(S(=O)(=O)N2CCN(c3cccc(Cl)c3)CC2)c1 | – | inactive | – |
| Cc1ccc(N[S+](=O)([O-])c2cc3c(cc2N[C@@H](C)CO)NC(=O)CC3)cc1N[C@@H](C)CO | 14.2 µM (active) | – | – |
| Cc1ccc(Oc2nc3c(c(=O)n(Cc4ccccc4Cl)c(=O)n3C)n2C)cc1C | – | – | -6.92% |
| CCc1ccc(O)c(C(=O)c2cnc3cc(-c4ccc(C)cc4)nn3c2)c1 | – | – | -27.7% |
| CCOc1ccc(NC(=O)N2CCC(CC(=O)NCc3ccccc3)C2)cc1 (stereo not given) | – | – | -20.7% |
| Cc1nonc1OCCn1cc(-c2ccc(CO)o2)nn1 | – | – | 1.88% |
| COc1ccccc1-c1cnc2n[nH]c(-c3ccccc3C)c2n1 | – | inactive | – |
| COc1ccc(-c2nc3ccccc3c(=O)n2Cc2ccccc2)cc1OCc1ccc(NC(C)=O)cc1 | 22.5 µM (active) | – | – |
| COCCNC(=O)c1cc(-c2ccc(OC)cc2)nc2c1c(C)nn2-c1ccccc1 | 25.1 µM (active) | – | – |
| O=C(C#Cc1ccccc1)NC1CCCc2c1cnn2-c1ccc(F)cc1F (stereo not given) | – | – | -9.82% |
| CC(=O)NC(c1ccco1)c1cc(Cl)c2ccccc2c1O (stereo not given) | 11.3 µM (active) | – | – |
| O=C(CSc1nc2c(cnn2-c2ccc(F)cc2)c(=O)[nH]1)Nc1ccc(Br)cc1 | – | inactive | – |
| O=[S+]([O-])(c1ccccc1)c1nnn2c1nc(N1CCC(F)CC1)c1ccccc12 | – | – | -19.8% |
| O=c1c2cnn(-c3ccc(Cl)cc3)c2ncn1Cc1cccc(C(F)(F)F)c1 | – | inactive | – |
| O=S(=O)(Nc1nc2ccccc2s1)c1ccc(NCc2ccc(Br)cc2O)cc1 | 14.2 µM (active) | – | – |
| CCOc1ccc(NC(=O)Nc2cc3c(cc2N2CCCCC2)n(C)c(=O)n3C)cc1 | – | – | -43.3% |
| CN(C(=O)c1cnc2n[nH]c(-c3ccccc3)c2n1)c1ccccc1 | – | – | -33.3% |
| Cc1cc2nc3n(c(=O)c2n1CC(=O)Nc1ccc(Br)cc1F)CCC3 | – | – | -4.3% |

| SMILES | Potency | outcome | activity change, negative = inhibition |
| --- | --- | --- | --- |
| CCc1nn2c(=O)c(S(=O)(=O)Nc3ccc(C)cc3C)c(C)nc2s1 | – | – | 2.23% |
| Cc1noc(C)c1-c1cnc(Nc2ccc(F)c(Cl)c2)c2c1CCO2 | 31.6 µM (active) | – | – |
| COc1ccccc1-c1ccc2ncc(Nc3cccc(O)c3)n2n1 | – | – | -17.9% |
| Cn1ncc2c(C(=O)NCC(F)(F)F)cc(-c3ccccc3F)nc21 | – | – | -45.3% |
| CCn1nc(-c2cccc(-c3ccnn3C)c2)nc1N(C)C | – | inactive | – |
| N#Cc1cccc(C(=O)Nc2ccc3c(N4CCOCC4)ncnc3c2)c1 | – | – | 1.89% |
| O=C(CCc1ccccc1)Nc1ccc([C@@H](O)[C@H]2COCC(=O)N2Cc2ccncc2)cc1 | – | – | 0.496% |
| COc1ccc(-c2nnc3ccc(NCCc4ccccc4)nn23)nc1 | 20 µM (active) | – | – |
| O=C(CSc1nc2ncccc2[nH]1)Nc1cc(F)ccc1F | – | – | -23.4% |
| Cc1cc(Br)ccc1NC(=O)CCNS(=O)(=O)c1cccc2nonc12 | – | – | -43.9% |
| COCCn1c(CNC(=O)c2cc([N+](=O)[O-])ccc2Cl)nc2cccnc21 | – | inactive | – |
| Fc1cccc(Cc2noc(-c3nc(-c4ccc5c(c4)OCO5)no3)n2)c1 | – | – | -2.24% |
| CNC(=O)c1cccc(-c2ccc(C(C)(C)C#N)cc2)n1 | 8.91 µM (active) | – | – |
| COc1cccc(-c2nccc3c(=O)cc(N4CCOCC4)oc23)c1 | – | – | -0.403% |
| CCCOc1ccc(C(=O)Nc2ccc(NC(=O)c3cccc(Cl)c3)cc2)cc1 | – | inactive | – |
| O=C(NCc1ccc(F)cc1)c1nc(-c2ccc(Cl)nc2)c2cnccn12 | – | – | -11.7% |
| CCc1nn(-c2ccc(OC)cc2)c(Oc2ccccc2F)c1CCC(=O)NC(C)C | – | – | -9.42% |
| CCOCc1ccccc1Nc1ncnc2onc(-c3ccc(Cl)cc3)c12 | – | – | 3.24% |
| CCOc1ccc(NC(=O)C(=O)NCCc2ccccc2)cc1 | – | inactive; activator | – |
| Cc1ccc(C(=O)c2cn(Cc3cccc(F)c3)c3nc(C)ccc3c2=O)cc1 | – | – | -9.43% |
